The text below walks through data of PubChem BioAssay AID1359 (The Scripps Research Institute Molecular Screening Center, 2008).

SMILES strings stand for the structures. Among all 220,000 compounds or so, about 970 (0.44%) were called active. Cut-off read from the data, not from the text of the source: active = activation above about 27%; inactive = the rest. Many of the other results were omitted from the sample, so actives are more common in it than they were.

The assay deals with Neuropeptide Y receptor type 2 (Homo sapiens) (UniProt P49146). In words: human Y2 receptor positive modulation or activation – cell-based, primary screen (AID 1359).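 Note: cells stimulated with NPY near EC25 plus isoproterenol at EC100; 0% = vehicle plus submaximal agonist and 100% = vehicle plus saturating agonist.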 Conditions: cells expressing NPY-Y2, potentiator/agonist read-out; at 3.6 µM; stronger effect = higher value.
Neuropeptide Y receptor type 2 (Homo sapiens), sequence (P49146 whole entry, looked up): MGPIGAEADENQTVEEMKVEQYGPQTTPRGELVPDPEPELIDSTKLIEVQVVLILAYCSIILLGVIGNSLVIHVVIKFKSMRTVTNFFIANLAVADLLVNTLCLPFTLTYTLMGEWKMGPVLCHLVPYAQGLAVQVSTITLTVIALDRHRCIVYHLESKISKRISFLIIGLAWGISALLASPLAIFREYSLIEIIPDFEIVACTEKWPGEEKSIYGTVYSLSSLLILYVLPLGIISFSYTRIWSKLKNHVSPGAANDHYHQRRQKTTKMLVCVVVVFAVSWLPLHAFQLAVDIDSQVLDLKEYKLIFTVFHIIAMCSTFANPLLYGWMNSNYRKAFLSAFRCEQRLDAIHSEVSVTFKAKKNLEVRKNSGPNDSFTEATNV
As for `CC1(C)Cc2c(C#N)c(N3CCNCC3)nc(-c3ccco3)c2CS1`, the activation was 54.8% (active). Turning to `CN(C)P(=S)(Nc1ccccc1)C(Cl)(Cl)Cl` (stereo not given), the activation was 3.95% (inactive). The result for `Cn1c(O)c(C(=Nc2ccc(F)cc2)c2ccccc2)c(=O)n(C)c1=O` reads -10.2% (inactive). Regarding `CCN1CC2C3CCC(C)(O3)C2C1` (stereo not given), the activation is 3.85% (inactive).

`CCCCCCCCCCCCn1ccc(=N)cc1`: the activation is -3.31% (inactive).
